Here are results for ten compounds from PubChem BioAssay (NCATS).

Assay [1] is described as follows: qHTS profiling of the MIPE4 collection as inhibitors of Plasmodium falciparum (3D7) proliferation (AID 743344).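 Note: scaled between DMSO vehicle wells and 0.29 µM artemisinin as full inhibition.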 As to conditions: P. falciparum 3D7 in erythrocytes, SYBR Green DNA fluorescence, 72 h; at 28.5 µM unless noted. Put shortly:
(§1)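 Erythrocytes infected with P. falciparum (0.3% parasitemia, 2.5% hematocrit) incubated with compounds 72 h at 37 C, 5% CO2. Lysis with saponin/Triton buffer containing SYBR Green I, overnight at room temperature in the dark; DNA fluorescence (485/535 nm) normalised to 0.29 uM artemisinin and DMSO.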

The nature of assay [2]: qHTS profiling of the MIPE4 collection as inhibitors of Plasmodium falciparum (DD2) proliferation (AID 743345). The following applies: P. falciparum Dd2 in erythrocytes, SYBR Green DNA, 72 h; at 28.5 µM unless noted. Put shortly:
as §1

The nature of assay [3]: qHTS profiling of the MIPE4 collection as inhibitors of Plasmodium falciparum (DD2) proliferation (Rep 2) (AID 743346). The following applies: P. falciparum Dd2 in erythrocytes, SYBR Green DNA, 72 h; at 28.5 µM unless noted. In a few lines:
as §1

Assay [4] in a line: qHTS profiling of the MIPE4 collection as inhibitors of Plasmodium falciparum (HB3) proliferation (AID 743347).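 Note: plate controls were DMSO vehicle wells for no effect and artemisinin wells for full effect.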 The following applies: P. falciparum HB3 in erythrocytes, SYBR Green DNA, 72 h; at 28.5 µM unless noted. In a few lines:
as §1

A short description of assay [5]: High-throughput drug toxicity screening in the BPDCN cell line Gen2.2 (AID 1224824).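 Note: cells exposed to compounds for 48 h before reading.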 The following applies: Gen2.2 BPDCN cells; at 45.8 µM (top of the series) unless noted. In a few lines: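 Gen2.2 cells (500/well) in phenol red-free RPMI with 10% FBS were exposed to compounds for 48 h at 37 °C, 5% CO2. Viability was read by CellTiter-Glo luminescence and normalized to DMSO (100%) and 9.2 uM bortezomib (0%).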

Assay [6] is described as follows: High-throughput drug toxicity screening in the BPDCN cell line Cal-1 (AID 1224825). The following applies: Cal-1 BPDCN cell viability, qHTS; at 45.8 µM (top of the series) unless noted. Put shortly:
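500 Cal-1 cells/well, RPMI + glutamine + 10% FBS (phenol red-free); cpd added by pin tool; 48 h, 37C, 5% CO2; CTG 15 min RT, lumi read. Normalised: DMSO 100%, bortezomib 9.2 uM 0%.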

Assay [7] can be described thus: qHTS assay for measurement of the activity of small molecule inhibitors on Zika virus induced Caspase-3 activity in human iPSC derived neural progenitor cells (hNPCs) (AID 1224857; active = well fitted inhibition curve with a large enough effect; note: % of control where 0% means no effect; nearly all actives have a fitted effect of over 65% in size). In a few lines: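 After overnight (16–20 h) culture at 350 cells/well, hNPCs get compound, then ZIKV 2 FFU/cell one hour later. Six hours on, Caspase-Glo 3/7 is added and luminescence measured.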

Assay [8] is described as follows: qHTS assay for measurement of the activity of small molecule inhibitors on Zika virus induced Caspase-3 activity in human astrocytoma cells (AID 1224859; active = well fitted inhibition curve with a large enough effect;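 note: plate controls were ZIKV-infected untreated cells for no effect and uninfected cells for full effect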). Put shortly: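 Inhibition of Zika-induced caspase-3/7 activity: SNB-19 cells, 1 h compound pretreatment, ZIKV 2 FFU/cell for 6 h at 37 C, Caspase-Glo luminescence read-out.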

Records with an inconclusive call do not appear. Activity calls are given as the source filed them. Unless noted, the rule behind the calls is not given here.

In assay [1], `Cc1c(O)cccc1C(=O)N[C@@H](CSc1ccccc1)[C@H](O)CN1C[C@H]2CCCC[C@@H]2C[C@@H]1C(=O)NC(C)(C)C` showed a parasite growth, % of DMSO control of 10.1%. This compound displayed a parasite growth remaining, % of DMSO control (lower = more inhibition) in assay [2] of 36%. Besides, the parasite growth, % of control (lower = inhibition) in assay [3] is 37.7%. In assay [4], the growth, % of control came to 15.7%. Besides, the cell viability, % of control (lower = more cytotoxic) in assay [5] was 66.8%. Further, in assay [6], the viability (% of control) came out at 4.13%. The Potency entry in assay [7] and in assay [8] was “inactive” in each case.

In assay [1], `CCOC(=O)O[C@]1(C(=O)OCCl)CC[C@@H]2[C@H]3CCC4=CC(=O)C=C[C@]4(C)[C@@H]3[C@@H](O)C[C@@]21C` displayed a parasite growth, % of DMSO control of 48.2%. Also, in assay [2], the parasite growth remaining, % of DMSO control (lower = more inhibition) was found to be 86.4%. This compound showed a parasite growth, % of control (lower = inhibition) in assay [3] of 44.6%. The growth, % of control in assay [4] stood at 68.7%. In addition, in assay [5], the cell viability, % of control (lower = more cytotoxic) was 84.3%. Also, the viability (% of control) in assay [6] was determined as 77.6%. Further, the Potency result in assay [7] and in assay [8] was “inactive” in each case.

Regarding `COc1cc(O)c2c(c1)C(=O)c1cc(C)cc(O)c1C2=O`, in assay [1], the parasite growth, % of DMSO control is 81.1% [at 9.64 µM]. In addition, in assay [2], the parasite growth remaining, % of DMSO control (lower = more inhibition) is 92.9% [at 9.64 µM]. In assay [3], the parasite growth, % of control (lower = inhibition) was 84.4% [at 9.64 µM]. Further, in assay [4], the growth, % of control stood at 47.7% [at 9.64 µM]. In addition, the cell viability, % of control (lower = more cytotoxic) in assay [5] came out at 154% [at 23.2 µM]. Also, the viability (% of control) in assay [6] was 101% [at 23.2 µM]. The Potency entry in assay [7] and in assay [8] was “inactive” in each case.

In turn, `CC#CCn1c(N2CCC[C@@H](N)C2)nc2c1c(=O)n(Cc1nc(C)c3ccccc3n1)c(=O)n2C` registered a parasite growth, % of DMSO control in assay [1] of 58%. The parasite growth remaining, % of DMSO control (lower = more inhibition) in assay [2] turned out to be 22.5%. The same compound gave a parasite growth, % of control (lower = inhibition) in assay [3] of 22.9%. In assay [4], the growth, % of control came to 88.9%. The cell viability, % of control (lower = more cytotoxic) in assay [5] is 159%. For the same compound, the viability (% of control) in assay [6] is 101%. The Potency entry in assay [7] and in assay [8] was “inactive” throughout.

As to `O=C(O)C(O)Cc1ccc(O)c(O)c1` (stereo not given), in assay [1], the parasite growth, % of DMSO control was determined as 102%. For the same compound, the parasite growth remaining, % of DMSO control (lower = more inhibition) in assay [2] stood at 79.5%. Also, the parasite growth, % of control (lower = inhibition) in assay [3] was found to be 65.6%. Besides, the growth, % of control in assay [4] came out at 106%. Further, the cell viability, % of control (lower = more cytotoxic) in assay [5] was determined as 94.8%. In assay [6], the viability (% of control) was found to be 105%. Also, the Potency entry in assay [7] and in assay [8] was “inactive” in each case.

The compound `COCCOc1nc(-c2ccc(Cl)c(Cl)c2)n(-c2ccc(NC(=O)CCl)cc2)n1` registered a parasite growth, % of DMSO control in assay [1] of 20.8%. This compound also came in with a parasite growth remaining, % of DMSO control (lower = more inhibition) in assay [2] of 64%. Moreover, the parasite growth, % of control (lower = inhibition) in assay [3] is 31.7%. Further, the growth, % of control in assay [4] was found to be 30.2%. Moreover, in assay [5], the cell viability, % of control (lower = more cytotoxic) amounted to 114%. The viability (% of control) in assay [6] is 37.2%. For the same compound, the Potency result in assay [7] and in assay [8] was “inactive” in each case.

In turn, `Cn1cc(C=C2C(=O)Nc3cccnc32)c2ccccc21` had a parasite growth, % of DMSO control in assay [1] of 42.6%. The compound further displayed a parasite growth remaining, % of DMSO control (lower = more inhibition) in assay [2] of 82.2%. This compound displayed a parasite growth, % of control (lower = inhibition) in assay [3] of 53%. This compound also came in with a growth, % of control in assay [4] of 2.02%. Also, in assay [5], the cell viability, % of control (lower = more cytotoxic) amounted to 111%. Also, the viability (% of control) in assay [6] amounted to 63.5%. The Potency entry in assay [7] and in assay [8] was “inactive” throughout.

Compound `CC(C)C[C@H](CC(=O)O)C(=O)N[C@@H](Cc1c[nH]c2ccccc12)C(=O)N[C@@H](C)c1ccccc1` gave a parasite growth, % of DMSO control in assay [1] of 79.9%. Besides, the parasite growth remaining, % of DMSO control (lower = more inhibition) in assay [2] was 77.8%. The same compound returned a parasite growth, % of control (lower = inhibition) in assay [3] of 57.5%. In addition, the growth, % of control in assay [4] is 34.7%. The cell viability, % of control (lower = more cytotoxic) in assay [5] was 161%. The viability (% of control) in assay [6] is 6.64%. The Potency entry in assay [7] and in assay [8] was “inactive” in each case.

As to `CC(=O)OC1C(C)OC(Oc2c(-c3ccc(O)cc3)oc3cc(O)cc(O)c3c2=O)C(O)C1OC(C)=O` (stereo not given), in assay [1], the parasite growth, % of DMSO control came to 11.3%. In assay [2], the parasite growth remaining, % of DMSO control (lower = more inhibition) stood at 72.5%. This compound yielded a parasite growth, % of control (lower = inhibition) in assay [3] of 32.5%. Moreover, the growth, % of control in assay [4] was found to be 4.99%. In addition, the cell viability, % of control (lower = more cytotoxic) in assay [5] was 5.65%. The viability (% of control) in assay [6] turned out to be 7.44%. The Potency entry in assay [7] and in assay [8] was “inactive” each time.

Compound `NC1=N[C@@]2(c3cc(NC(=O)c4ccc(F)cn4)ccc3F)COC[C@@H]2CS1` came in with a parasite growth, % of DMSO control in assay [1] of 23.2%. For the same compound, the parasite growth remaining, % of DMSO control (lower = more inhibition) in assay [2] was determined as 20.8%. Besides, the parasite growth, % of control (lower = inhibition) in assay [3] amounted to 26.1%. The compound also came in with a growth, % of control in assay [4] of 20.1%. In assay [5], the cell viability, % of control (lower = more cytotoxic) came out at 21.6%. For the same compound, the viability (% of control) in assay [6] came to 12.9%. Further, the Potency entry in assay [7] and in assay [8] was “inactive” in each case.
